Out of some 48,000 compounds screened, about 13,000 (27%) showed an effect of 50% or more. This is one part of the list.
Test system: Wolbachia pipientis
Experiment: Anti-Wolbachia Cell-Based Screen
Assay type: functional
Set-up: scale not given: in the data most compounds retested in dose-response had high values
Details: 5 µM

SMILES	Percent Effect [%]
COc1cccc(N2CCN(C(=O)C(O)c3cccc(Cl)c3)CC2=O)c1 (configuration not stated)	-25.1
O=C(c1cscn1)N1CC[C@@H]2[C@@H]1CCN2c1ccccn1	-2.894
CO[C@@H]1CC[C@@H](N(C)C(=O)c2cn3cc(C)ccc3n2)[C@H]1O	56.83
CN(C)Cc1ccnc(C2CCCN2Cc2ccc(F)cn2)n1 (configuration not stated)	110.9
CN(Cc1ccc(N2CCCCC2)cc1)Cc1noc(C(C)(C)C)n1	16.16
CC(C)n1cnc2c1C(C(=O)N1CCCC1)N(S(C)(=O)=O)CC2 (configuration not stated)	-12.38
CC(=O)N1CCCC2(CCN(Cc3ccc(Cl)c(C(F)(F)F)c3)C2)C1 (configuration not stated)	13.59
CC(=O)N1CCC(Oc2ccc(C#N)cc2)CC1	-9.565
Cc1cc(C)n(CCNCc2cc(-c3ccccc3)c[nH]c2=O)n1	81.59
O=C(O)Cn1ccc(=O)c2ccc(Cl)cc21	126.4
CCc1ccc(CN(C)c2cc(COC)nc3ccnn23)cc1	-31
O=C(CCN1C(=O)CCC1=O)Nc1ccc(Cl)cc1	9.29
CC(C)N(Cc1cnn(C)c1)CC1CCCN(S(C)(=O)=O)C1 (configuration not stated)	7.104
COc1ccc(-c2ccc(C(=O)NCCCC(N)=O)c(F)c2)c(F)c1	-2.164
Cc1csc(C2CCCCN2C(=O)CN(C)C(C)C)n1 (configuration not stated)	91.31
Cc1cccc(NC2CCN(C(=O)Nc3ccccn3)CC2)n1	83.84
O=C(O)C(F)(F)F.O=C(O)C(F)(F)F.c1ccc(NCc2cn3c(n2)CN(Cc2cccs2)CC3)nc1	4.417
CCn1cc2c(n1)C(COC)CN(C(=O)COc1ccccc1)C2 (configuration not stated)	-10.51
Cc1ccc(OC2(C(=O)O)CCN(C(=O)c3ccccc3F)CC2)cn1	-3.687
Cc1cnn(CC2CCCCN2Cc2nnc(-c3ccco3)o2)c1 (configuration not stated)	2.932
Cc1ccc(S(=O)(=O)NC(=O)c2cccc3c2OCCO3)c(C)c1	-13.25
O=C(O)C(c1cccc2c1OCC2)N1CCC(N2CCCC2)CC1 (configuration not stated)	-6.638
CC(=O)N1CCN(C(=O)c2sccc2Br)CC1	-5.711

SMILES	Percent Effect [%]
CC(C)N1Cc2c(C(=O)N3CCN(C)CC3)nn(C)c2C1	107
Cc1nc(CN(C)C2CCN(Cc3nc4ccccc4s3)C2)no1 (configuration not stated)	10.14
O=C(CCc1ccc2c(c1)OCO2)N1CCCC(n2cccn2)C1 (configuration not stated)	-13.74
Cc1cnn(CC2CN(c3ncnc4c3CCC4)CCO2)c1 (configuration not stated)	-34.52
O=C(O)C1(Cc2cc(-c3ccc(F)cc3F)no2)CCOCC1	-11.85
COC(=O)C(C)(C)NC(=O)C1CC(=O)N(C)C1 (configuration not stated)	-1.781
CC(C)NS(=O)(=O)c1cc(C(=O)O)cc(-n2cc3c(n2)CCC3)c1	-3.943
CN1CC[C@H]2CN(C(=O)c3csc(Cc4ccccc4)n3)C[C@H]21	0.1576
COc1ccnc(NC(=O)c2cscn2)c1	-4.154
Cc1cc(C(=O)NCCN2CCCC(C)C2)nn1C (configuration not stated)	-3.799
CN(Cc1ncc[nH]1)S(=O)(=O)c1cccc(C(=O)N2CCOCC2)c1	-7.295
O=C(O)CCc1cc2n(n1)CCCN(C(=O)c1ccc3cc[nH]c3c1)C2	-27.67
O=C(O)C(F)(F)F.O=S(=O)(C1CC1)N1CCc2onc(COc3ccccn3)c2C1	-9.105
CC1CN(C(=O)NCCn2ccnc2)CCO1 (configuration not stated)	-11.62
CN1CCC(N(C)C(=O)c2cnn(-c3cc(F)ccc3F)c2N)CC1	123.1
COCCN(C)C(=O)c1ccc2onc(-c3coc(C)n3)c2c1	3.529
CS(=O)(=O)c1ccccc1C(=O)NCCCN1CCc2ccccc2C1	5.39
N#CC1(NC(=O)COc2cc(Cl)cc(Cl)c2)CCSC1 (configuration not stated)	-14.75
COc1ccc(OC2CCN(C(=O)c3cnc(C)s3)CC2)cc1	-7.331
CC(C)N(C)Cc1cc(=O)n2c(n1)CN(C(=O)c1ccc[nH]1)CCC2	99.67
CNc1nc(N2CCN(C3CCCCC3)C(CCO)C2)nc2c1CCC2 (configuration not stated)	13.4
CC(C)OC[C@H]1CCC[C@]12CN(S(=O)(=O)C1CC1)CCO2	-22.82
CN(CCC(O)c1ccccc1)Cc1ccccc1C#N (configuration not stated)	111.8

SMILES	Percent Effect [%]
O=C(NCC(O)c1cccs1)c1cccc(Cl)c1 (configuration not stated)	-18.24
CCCSc1ncccc1C(=O)NCc1ccc(S(N)(=O)=O)cc1	120.7
O=C(O)C(F)(F)F.O=C(c1cscn1)N1CCC2(CN(Cc3nccs3)C2)C1	5.214
O=C(COCC1CC1)Nc1cc(S(=O)(=O)NC2CC2)ccc1F	1.35
CN(C)c1ccc(-c2nnc([C@H]3CCN(C4CCCCC4)C3)o2)cc1	-10.19
O=C(NCCn1ccnc1)c1csc(Br)c1	7.312
CC1CCCN(Cc2csc(-c3ncccn3)n2)CC1 (configuration not stated)	3.521
O=C(O)C(F)(F)F.O=C(O)C(F)(F)F.c1cc(CN2CCCn3cnc(COCC4CC4)c3C2)ccn1	-1.984
O=C1CCCN1CCCN1CCCC(Cn2cncn2)C1 (configuration not stated)	2.08
CC(c1ncc(C(C)(C)C)o1)N1CCN(Cc2ccco2)CC1 (configuration not stated)	19.54
COCC(=O)N1CCC(=O)N(C2CCCC2)Cc2ccccc21	125.1
Cc1n[nH]c(SCC(=O)N2C[C@H]3CC[C@@H]2CN(c2ncccn2)C3)n1	-6.945
CC(NC(=O)Cn1cc(C(N)=O)c(-c2ccccc2)n1)C1CC1 (configuration not stated)	6.248
CNC(=O)COc1cccc(CNC(=O)c2c(C)noc2C)c1	3.18
Cn1cc(C(=O)N[C@@H]2CN(Cc3ccoc3)[C@@H]3CCCO[C@@H]32)cn1	112.9
O=C(C[S+]([O-])Cc1c(Cl)cccc1Cl)N1CCc2sccc2C1 (configuration not stated)	-11.53
CCN1CCn2c(C)cnc2C12CCN(C(=O)NCC(C)C)CC2.O=C(O)C(F)(F)F	99.78
CCN1CCCC1CNCc1cc2cc(C)c(C)cc2[nH]c1=O (configuration not stated)	108.5
COc1ccc(C(=O)Nc2cccc(C(N)=O)c2)c(OC)n1	132
CC(C)CNC(=O)CN(C)S(C)(=O)=O	111.5
COCC1CCN(CCCc2cn[nH]c2)CC1	0.277
